Values joined by “and” are separate entries in the source; they are usually repeats but may differ in a detail not shown here. Equal values may be shown once. The campaign covered roughly 5,500 compounds. About 2,000 (36%) were called active. About 18% were inconclusive and are not listed. Cut-off read from the data, not from the text of the source: active = normalized growth mostly below about 0.91 (no sharp cut-off); inconclusive = no clear call, values can overlap the other calls; inactive = mostly above about 0.92. The list shows a part of the results.
Experiment: chemical genetic growth profiling, strain panel (AID 1159580);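 note: tested at 20 µM; growth read once vehicle control cultures reached saturation at 30 °C; 1 = growth at the plate median or of vehicle wells; lower values mean less growth of the strain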
Settings: S. cerevisiae deletion strains, growth OD

Measured: normalized growth

NNCCc1ccccc1
inactive: locus YAL013W, strain DEP1, active compounds read low 1 | locus YAL021C, strain ccr4, active compounds read low 1.01 | locus YAL026C, strain drs2, active compounds read low 1.02 | locus YAL030W, strain snc1, active compounds read low 1.01 | locus YAL040C, strain CLN3, active compounds read low 1.04 | locus YBL061C, strain skt5, active compounds read low 1.01 | locus YBR009C, strain hhf1, active compounds read low 1.01 | locus YBR021W, strain FUR4, active compounds read low 0.997 | locus YBR023C, strain chs3, active compounds read low 1.01 | locus YBR171W, strain sec66, active compounds read low 1.02 | locus YBR229C, strain ROT2, active compounds read low 0.954 | locus YBR231C, strain swc5, active compounds read low 1.01 | locus YBR279W, strain paf1, active compounds read low 1.01 | locus YCL011C, strain gbp2, active compounds read low 1.01 | locus YCL016C, strain dcc1, active compounds read low 1.01 | locus YCL029C, strain bik1, active compounds read low 0.968 | locus YCL061C, strain MRC1 (second series), active compounds read low 1.01 | locus YCL061C, strain MRC1, active compounds read low 1.01 | locus YCL069W, strain vba3, active compounds read low 1 | locus YCR088W, strain abp1, active compounds read low 1.01 | locus YDL005C, strain med2, active compounds read low 1.01 | locus YDL035C, strain GPR1, active compounds read low 0.973 | locus YDL040C, strain nat1, active compounds read low 1 | locus YDL074C, strain BRE1, active compounds read low 0.946 | locus YDL101C, strain DUN1, active compounds read low 0.975 | locus YDL134C, strain PPH21, active compounds read low 0.994 | locus YDL185W, strain tfp1, active compounds read low 0.98 | locus YDL192W, strain arf1, active compounds read low 0.986 | locus YDR001C, strain nth1, active compounds read low 1 | locus YDR069C, strain doa4, active compounds read low 1 | locus YDR101C, strain arx1, active compounds read low 0.985 | locus YDR137W, strain rgp1, active compounds read low 1.02 | locus YDR150W, strain NUM1, active compounds read low 0.996 | locus YDR159W, strain sac3, active compounds read low 1.01 | locus YDR162C, strain NBP2, active compounds read low 0.991 | locus YDR195W, strain ref2 0.997 | locus YDR297W, strain sur2, active compounds read low 1 | locus YDR318W, strain mcm21, active compounds read low 0.991 | locus YDR334W, strain swr1, active compounds read low 0.999 | locus YDR335W, strain msn5, active compounds read low 1.01 | locus YDR363W, strain ESC2, active compounds read low 1.06 | locus YDR388W, active compounds read low 0.991 | locus YDR392W, strain spt3, active compounds read low 0.93 | locus YDR502C, strain sam2, active compounds read low 0.994 | locus YEL003W, strain gim4, active compounds read low 0.997 | locus YEL037C, strain rad23, active compounds read low 1.01 | locus YEL061C, strain CIN8 (second series), active compounds read low 1.01 | locus YEL061C, strain CIN8, active compounds read low 0.98 | locus YER002W, strain NOP16, active compounds read low 0.998 | locus YER015W, strain faa2, active compounds read low 0.994 | locus YER016W, strain bim1, active compounds read low 1.01 | locus YER110C, active compounds read low 0.952 | locus YER111C, strain swi4, active compounds read low 1.01 | locus YER155C, strain BEM2 (second series), active compounds read low 1 | locus YER155C, strain BEM2, active compounds read low 1 | locus YER167W, strain BCK2, active compounds read low 0.99 | locus YFR010W, strain ubp6, active compounds read low 0.989 | locus YGL078C, strain dbp3, active compounds read low 0.995 | locus YGL086W, strain mad1, active compounds read low 0.976 | locus YGL167C, strain pmr1, active compounds read low 1.01 | locus YGL173C, strain kem1, active compounds read low 1.01 | locus YGL227W, strain vid30, active compounds read low 1.02 | locus YGL240W, strain doc1, active compounds read low 1 | locus YGL248W, strain PDE1, active compounds read low 0.979 | locus YGL253W, strain hxk2, active compounds read low 1.01 | locus YGR078C, strain PAC10, active compounds read low 1.01 | locus YGR135W, strain pre9, active compounds read low 0.982 | locus YGR229C, strain SMI1, active compounds read low 0.985 | locus YGR252W, strain gcn5, active compounds read low 0.898 | locus YHR013C, strain ard1, active compounds read low 1.02 | locus YHR027C, strain rpn1, active compounds read low 1 | locus YHR030C, strain SLT2, active compounds read low 0.996 and 0.983 | locus YHR079C, strain IRE1 (second series), active compounds read low 0.991 | locus YHR079C, strain IRE1, active compounds read low 0.965 | locus YHR094C, strain hxt1, active compounds read low 0.99 | locus YHR129C, strain ARP1, active compounds read low 0.981 | locus YHR142W, strain chs7, active compounds read low 1.02 | locus YHR200W, strain rpn10, active compounds read low 0.989 | locus YIL066C, strain RNR3, active compounds read low 0.978 | locus YIL073C, strain SPO22, active compounds read low 0.992 | locus YIL125W, strain kgd1, active compounds read low 0.996 | locus YIR030C, strain dcg1, active compounds read low 0.981 | locus YJL092W, strain hpr5, active compounds read low 1 | locus YJL095W, strain BCK1 (second series), active compounds read low 1.01 | locus YJL095W, strain BCK1, active compounds read low 0.987 and 0.984 | locus YJL115W, strain asf1, active compounds read low 1.01 | locus YJL129C, strain trk1, active compounds read low 1.01 | locus YJL134W, strain LCB3, active compounds read low 0.993 | locus YJL154C, strain vps35, active compounds read low 1.01 | locus YJL164C, strain tpk1, active compounds read low 1 | locus YJL166W, strain qcr8, active compounds read low 1.01 | locus YJL168C, strain set2, active compounds read low 0.985 | locus YJL187C, strain SWE1 (second series), active compounds read low 0.976 | locus YJL187C, strain SWE1, active compounds read low 1.01 | locus YJR043C, strain POL32, active compounds read low 0.988
